Rows were chosen to be rich in hits. Some 12% of all compounds tested hit in one or more screens of this group.
VP16 counter: VP16 counterscreen qHTS for inhibitors of ROR gamma transcriptional activity; Drosophila S2 Gal4-VP16 UAS-luciferase, luminescence, 20 h; Potency, µM (series often up to 53.6 µM), actives largely listed as inhibitors; 310,000 tested, 3.5% active; AID 2546, 2010;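 also: Gal4-VP16 expression switched on by copper sulfate through the metallothionein promoter; nearly all actives have a fitted effect of over 50% in size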
ALDH1A1 inh: qHTS Assay for Inhibitors of Aldehyde Dehydrogenase 1 (ALDH1A1). Purified ALDH1A1, NADH fluorescence, propionaldehyde substrate. Potency, µM (highest dose often 75.3 µM), usual class: inhibitors. 220,000 tested, 7.3% active. Aldehyde dehydrogenase 1A1 (Homo sapiens), P00352; active = well fitted inhibition curve with a large enough effect, not every such curve was filed as active; inconclusive = small, poorly fitted or top-dose-only effect, or another doubt; inactive = no such curve, though single readings can be large or run the other way
RORg inh: qHTS for inhibitors of ROR gamma transcriptional activity. Nuclear receptor ROR-gamma (Mus musculus), P51450. Drosophila S2 Gal4-RORgamma UAS-luciferase reporter, 20 h. Potency, µM (top dose mostly 53.6 µM), most hits filed as inhibitors. 310,000 tested, 5.4% active. AID 2551, 2010; also: nearly all actives have a fitted effect of over 60% in size
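Luciferase reporter read in Schneider cells carrying Gal4-RORγ (mouse) and UAS-Photinus luciferase; cells given compound 1 h before 700 uM copper sulfate induction, then incubated 20 h at ambient temperature.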
PLK1 PBD block: qHTS for Inhibitors of PLK1-PDB (polo-like kinase 1 - polo-box domain): Primary Screen; Serine/threonine-protein kinase PLK1 (Homo sapiens), P53350; Plk1 PBD binding of FITC phosphopeptide, fluorescence polarization; Potency, µM, actives largely listed as inhibitors; 360,000 tested, 2.8% active; also: series mostly up to about 57 µM; nearly all actives have a fitted effect of over 65% in size
Target sequence (P53350 whole entry, looked up, the tested form may be a part): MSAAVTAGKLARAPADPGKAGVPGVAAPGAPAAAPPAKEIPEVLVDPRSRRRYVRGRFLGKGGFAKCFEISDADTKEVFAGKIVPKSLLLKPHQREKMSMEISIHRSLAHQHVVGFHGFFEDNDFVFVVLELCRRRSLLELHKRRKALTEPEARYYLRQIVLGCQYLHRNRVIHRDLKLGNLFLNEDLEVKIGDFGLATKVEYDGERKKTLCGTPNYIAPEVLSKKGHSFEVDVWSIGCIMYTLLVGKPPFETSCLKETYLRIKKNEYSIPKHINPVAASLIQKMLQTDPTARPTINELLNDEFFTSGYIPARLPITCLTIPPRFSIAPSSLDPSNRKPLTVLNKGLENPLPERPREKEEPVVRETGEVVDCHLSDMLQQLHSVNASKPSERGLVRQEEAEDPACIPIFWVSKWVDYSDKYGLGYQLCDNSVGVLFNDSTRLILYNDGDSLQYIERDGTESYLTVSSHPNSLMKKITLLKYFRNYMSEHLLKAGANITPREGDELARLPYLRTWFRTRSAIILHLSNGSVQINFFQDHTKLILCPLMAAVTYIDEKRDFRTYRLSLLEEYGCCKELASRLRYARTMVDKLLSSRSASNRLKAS
Sfp PPTase inh: qHTS Assay for Inhibitors of Bacillus subtilis Sfp phosphopantetheinyl transferase (PPTase) | Biochemical Sfp PPTase activity, qHTS | 310,000 tested, 3.5% active | Potency, µM, most hits filed as inhibitors | 4'-phosphopantetheinyl transferase ffp (Bacillus subtilis), Q9F4F7;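 also: the enzyme is Sfp with the accession as filed and its product quenches rhodamine fluorescence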
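Step 1, compound plus 15 nM Sfp-PPTase, 15 min, room temperature. Step 2, add rhodamine-CoA (5 uM) and BHQ-2-YbbR (12.5 uM). Step 3, read 525/598 nm fluorescence at 0 and 30 min.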
A number is an active result; - = inactive; ? = inconclusive; . = no result given; [ ] = another dose, or the depositor's remark. Unless noted, calls follow the shape of the dose curve; as a rule, active = well fitted curve in the direction sought with a large enough effect; inconclusive = small, poorly fitted or top-dose-only effect, or another doubt; inactive = no such curve, though single readings can be large; an effect the other way counts as inactive or inconclusive.

SMILES	VP16 counter	ALDH1A1 inh	RORg inh	PLK1 PBD block	Sfp PPTase inh
CC(C)CC1C(=O)N(Cc2cn(CCC3OCCCO3)nn2)CCS(=O)(=O)N1Cc1ccc(-c2ccc(Cl)c(Cl)c2)cc1 (centres undefined)	.	.	.	-	.
Nc1ccccc1-c1ccc([N+](=O)[O-])cc1	.	.	.	-	.
CCOC(=O)c1cn[nH]c1NC(=S)Nc1ccc(Cl)cc1	?	.	2.8µM	-	-
COc1cccc(NC(=S)NCCC(c2ccccc2)c2ccccc2)c1	22µM	-	?	-	-
CC(/C=N/NC(=O)c1cc(-c2ccncc2)nc2ccccc12)=C\c1ccco1	-	?	-	-	22µM
COC(=O)N[C@@H](c1cccc(C)c1)[C@@H](C)[N+](=O)[O-]	-	-	-	.	-
Cc1ccc(C(=O)CCNc2ccc(F)c(Cl)c2)o1	-	14.1µM	-	-	-
Cc1ccc(-c2oc3ccccc3c(=O)c2O)cc1	12.6µM	-	3.98µM	-	-
FC(F)(F)c1cc(-c2ccco2)nc(NCc2cccs2)n1	-	8.9µM	-	?	-
Cc1cc(C)cc(NC(=S)NC(=O)C2CC2)c1	6.31µM	.	7.08µM	-	-
COCCCn1c(C)cc(C(=O)COC(=O)C23CC4CC(CC(O)(C4)C2)C3)c1C	.	.	.	-	.
Fc1ccc(NC(=S)Nc2ccc(Cl)cc2)cc1	-	-	?	-	-
COC(=O)[C@H]1C[C@H]2CC[C@H](O)C[C@H]2N1Cc1c(F)cccc1Cl	-	-	-	.	-
Cc1ccc(NC(=O)/C=C\C(=O)O)c([N+](=O)[O-])c1	-	12.6µM	-	-	-
FC(F)(F)c1cc(-c2ccco2)nc(NCc2ccco2)n1	-	-	?	-	-
COC(=O)NC(CC(C)=O)c1ccc(Cl)cc1 (centres undefined)	-[10 µM]	-[13.5 µM]	-[10 µM]	.	-
Cc1cc(Cl)ccc1NC(=S)NCc1ccc(Cl)cc1	-[0.365 µM]	-	2.82µM	-	-
CC(C)CC(=O)NC(c1cccs1)c1ccc2cccnc2c1O (centres undefined)	-	-	-	-	-
COc1cccc(-c2c(C(=O)N/N=C/c3cccs3)nnn2-c2nonc2N)c1	10µM	.	7.08µM	-	-
Cc1ccc(-n2c(SCC(=O)O)nc3sc4c(c3c2=O)CCCC4)cc1	-	-	-	-	-
Cc1cccc(OCC(=O)Nc2cc(S(=O)(=O)N3CCCCC3)ccc2N2CCN(C)CC2)c1	-	11µM	-	-	-
CC(=O)c1cccc(NC(=O)CC2S/C(=N/N=C/c3cccs3)NC2=O)c1 (centres undefined)	-	-	?	-	-
CC(=O)N/N=C/c1cc(C(C)C)cc(/C=N/NC(C)=O)c1O	-	-	-	21.2µM	-
CN(C)CCNC(=O)c1ccc(-c2cnn(C)c2)c2ccoc12	.	.	.	-	.
Clc1ccc(/C=N/Nc2ncnc3ccccc23)cc1Cl	3.55µM	-	1.41µM	-	-
SMILES	VP16 counter	ALDH1A1 inh	RORg inh	PLK1 PBD block	Sfp PPTase inh
CCN(CC)S(=O)(=O)c1ccc(N2CCOCC2)c(NC(=O)c2nn(C(C)C)c(=O)c3ccccc23)c1	.	.	.	-	.
Cc1cccc(OCCn2c(S(=O)(=O)O)nc3ccccc32)c1	-	-	-	-	-
O=C(NC(=S)N1CCCCCC1)c1ccccc1	1.78µM	.	1.41µM	-	-
Cc1ccc(S(=O)(=O)N2CCN(C(=O)N3CCOCC3)C2C(C)C)cc1 (centres undefined)	-	-	-	-	-
COc1ccccc1N1CCN(Cc2cc(Br)c(O)c3ncccc23)CC1	1.4µM	?	1.1µM	?	-
CCCC(c1nnnn1CCOC)N(Cc1cc2cc(C)c(C)cc2[nH]c1=O)CC1CCCO1 (centres undefined)	-	?	-	-	10µM
Nc1ncnc2c1ncn2[C@@H]1O[C@H](COP(=O)(O)OP(=O)(O)OP(=O)(O)OP(=O)(O)OC[C@@H]2O[C@H](n3cnc4c(N)ncnc43)[C@@H](O)[C@@H]2O)[C@H](O)[C@H]1O	.	-	.	.	.

Compound activity as filed in PubChem.
